“And” between values parts separate entries of the source, which are not always exact repeats. Equal values may be shown once. Records with an inconclusive call do not appear. The source made the active and inactive calls. Unless noted, calls come from the whole dose curve; as a rule, active = well fitted curve in the direction sought with a large enough effect; inconclusive = small, poorly fitted or top-dose-only effect, or another doubt; inactive = no such curve, though single readings can be large; an effect the other way counts as inactive or inconclusive.
Experiments:
[1] = biological target: Cytochrome P450 3A4 (Homo sapiens) (UniProt P08684); experiment: qHTS Assay for Inhibitors and Substrates of Cytochrome P450 3A4 (AID 884); note: series mostly up to about 57 µM; % is set by controls: 0 for no effect and ±100 for the full control effect; nearly all actives have a fitted effect of over 50% in size
Sequence of Cytochrome P450 3A4 (Homo sapiens) (P08684 whole entry, looked up): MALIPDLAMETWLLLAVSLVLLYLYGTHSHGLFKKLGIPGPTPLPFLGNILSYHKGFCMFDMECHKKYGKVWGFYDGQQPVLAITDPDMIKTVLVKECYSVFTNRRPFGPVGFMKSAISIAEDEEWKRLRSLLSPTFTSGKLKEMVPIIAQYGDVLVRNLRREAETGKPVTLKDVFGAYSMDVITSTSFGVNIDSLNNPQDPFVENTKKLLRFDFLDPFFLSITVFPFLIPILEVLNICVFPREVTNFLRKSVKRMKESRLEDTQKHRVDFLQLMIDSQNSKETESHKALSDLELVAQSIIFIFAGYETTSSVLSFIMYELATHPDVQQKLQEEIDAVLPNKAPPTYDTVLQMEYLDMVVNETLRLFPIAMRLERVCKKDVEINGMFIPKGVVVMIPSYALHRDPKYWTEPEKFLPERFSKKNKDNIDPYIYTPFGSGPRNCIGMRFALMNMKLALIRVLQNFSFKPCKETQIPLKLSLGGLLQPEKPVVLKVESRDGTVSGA
Procedure, shortened: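 20 nM human CYP3A4 with 25 uM Luciferin-PPXE (at KM) in 200 mM KPO4, preincubated 10 min with compound; NADPH regeneration started a 60 min RT reaction. Luciferin detected by luminescence, normalized to 57 uM ketoconazole as full inhibition.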

[2] = MultiTox-Fluor Cytotoxicity Assay - LYMP1-001 - Live Cells (AID 947);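 note: 0% = DMSO only and full inhibition = tetraoctylammonium bromide control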
[3] = Cell Viability - LYMP2-003 (AID 965);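 note: cells exposed to compounds for 24 h before reading; 0% = DMSO only and full effect = 92 µM tetraoctylammonium bromide; nearly all actives have a fitted effect of over 50% in size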
Procedure, shortened: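 Human lymphoblastoid cells (2500/well) were pre-incubated 5 hr at 37 C, then exposed to compounds over a concentration range for 24 hr at 37 C. Intracellular ATP was read by CellTiter-Glo luminescence; AC50 came from Hill-equation fits.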

[4] = biological target: Bile acid receptor (Homo sapiens) (UniProt Q96RI1); experiment: qHTS assay for small molecule antagonists of farnesoid X receptor signaling (AID 588526; calls by dose curve; note: % is set by controls: 0 for no effect and ±100 for the full control effect)
Sequence of Bile acid receptor (Homo sapiens) (Q96RI1 whole entry, looked up): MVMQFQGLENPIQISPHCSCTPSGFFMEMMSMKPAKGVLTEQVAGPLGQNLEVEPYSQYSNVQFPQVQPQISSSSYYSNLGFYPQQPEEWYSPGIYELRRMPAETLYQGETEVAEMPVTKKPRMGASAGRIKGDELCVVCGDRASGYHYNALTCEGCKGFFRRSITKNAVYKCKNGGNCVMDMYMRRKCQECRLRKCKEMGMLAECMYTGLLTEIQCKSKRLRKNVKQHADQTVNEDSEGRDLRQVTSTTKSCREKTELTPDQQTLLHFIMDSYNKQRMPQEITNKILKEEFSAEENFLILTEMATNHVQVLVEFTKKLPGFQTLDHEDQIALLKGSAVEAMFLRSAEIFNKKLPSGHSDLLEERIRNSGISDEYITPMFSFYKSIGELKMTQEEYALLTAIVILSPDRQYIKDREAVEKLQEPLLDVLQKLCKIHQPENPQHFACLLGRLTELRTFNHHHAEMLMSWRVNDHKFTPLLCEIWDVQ
Procedure, shortened: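 Beta-lactamase reporter antagonist mode: HEK293T FXR-UAS-bla cells, titrated compound, CDCA stimulation, 16 h 37 C, CCF4 dye 2 h RT. Data normalized to CDCA 50 uM and DMSO; Hill-fit IC50.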

[5] = biological target: Glucocorticoid receptor (Homo sapiens) (UniProt P04150); experiment: qHTS assay for small molecule agonists of glucocorticoid receptor signaling (AID 588532; active = well fitted curve in the direction sought with a large enough effect in the signal ratio, with a control signal flat; the % refers to the signal ratio;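 note: 100% = dexamethasone at 0.1 µM and 0% = DMSO only wells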); conditions: HeLa MMTV-bla, beta-lactamase ratio, agonist, 18 h; stronger effect = higher value; percent of dexamethasone control, DMSO zero
Sequence of Glucocorticoid receptor (Homo sapiens) (P04150 whole entry, looked up): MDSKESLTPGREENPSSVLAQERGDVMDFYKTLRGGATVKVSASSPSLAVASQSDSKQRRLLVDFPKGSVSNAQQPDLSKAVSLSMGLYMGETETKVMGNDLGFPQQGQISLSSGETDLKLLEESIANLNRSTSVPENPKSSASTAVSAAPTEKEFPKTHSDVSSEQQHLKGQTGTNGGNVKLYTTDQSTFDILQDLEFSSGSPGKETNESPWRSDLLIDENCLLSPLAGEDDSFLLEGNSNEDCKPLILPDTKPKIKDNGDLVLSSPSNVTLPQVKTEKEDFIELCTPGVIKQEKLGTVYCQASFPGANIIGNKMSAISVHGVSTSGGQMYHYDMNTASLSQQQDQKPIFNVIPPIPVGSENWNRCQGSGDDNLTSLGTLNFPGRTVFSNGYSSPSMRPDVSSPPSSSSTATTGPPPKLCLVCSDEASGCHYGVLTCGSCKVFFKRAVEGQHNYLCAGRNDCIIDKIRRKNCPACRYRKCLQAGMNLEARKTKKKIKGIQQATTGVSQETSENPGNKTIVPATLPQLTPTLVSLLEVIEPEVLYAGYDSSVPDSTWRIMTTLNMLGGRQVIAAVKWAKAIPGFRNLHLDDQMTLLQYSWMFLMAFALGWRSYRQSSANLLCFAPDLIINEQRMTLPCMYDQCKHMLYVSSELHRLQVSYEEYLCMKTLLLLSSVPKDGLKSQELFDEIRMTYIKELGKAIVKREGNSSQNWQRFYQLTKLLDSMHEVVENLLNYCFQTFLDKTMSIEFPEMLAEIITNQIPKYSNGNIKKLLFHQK
Procedure, shortened: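 Agonist-mode qHTS: GRE-driven beta-lactamase in HeLa cells exposed 18 h to titrated compounds (up to 92 uM), then CCF4 ratio read after 2 h at RT; Hill-fitted EC50, efficacy relative to 0.1 uM dexamethasone.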

[6] = qHTS assay for small molecule antagonists of peroxisome proliferator-activated receptor delta signaling (AID 588535; active = well fitted inhibition curve with a large enough effect in the signal ratio, with a control signal flat, not every such curve was filed as active; the % refers to the signal ratio;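 for max response: cells co-treated with a PPAR-delta agonist as stimulator during compound exposure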); conditions: HEK293T PPARd-UAS-bla, beta-lactamase FRET ratio, 18 h; 460 nm channel
Procedure, shortened: (§1)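 HEK293T PPAR-delta-UAS-bla cells, 4000/well, 2% charcoal/dextran FBS; 5 h 37 C; cpd titration; 18 h 37 C; CCF4 2 h RT; FI 460/530 nm; Hill fit → IC50, efficacy.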

[7] = biological target: Peroxisome proliferator-activated receptor delta (Homo sapiens) (UniProt Q03181); experiment: as above
Sequence of Peroxisome proliferator-activated receptor delta (Homo sapiens) (Q03181 whole entry, looked up): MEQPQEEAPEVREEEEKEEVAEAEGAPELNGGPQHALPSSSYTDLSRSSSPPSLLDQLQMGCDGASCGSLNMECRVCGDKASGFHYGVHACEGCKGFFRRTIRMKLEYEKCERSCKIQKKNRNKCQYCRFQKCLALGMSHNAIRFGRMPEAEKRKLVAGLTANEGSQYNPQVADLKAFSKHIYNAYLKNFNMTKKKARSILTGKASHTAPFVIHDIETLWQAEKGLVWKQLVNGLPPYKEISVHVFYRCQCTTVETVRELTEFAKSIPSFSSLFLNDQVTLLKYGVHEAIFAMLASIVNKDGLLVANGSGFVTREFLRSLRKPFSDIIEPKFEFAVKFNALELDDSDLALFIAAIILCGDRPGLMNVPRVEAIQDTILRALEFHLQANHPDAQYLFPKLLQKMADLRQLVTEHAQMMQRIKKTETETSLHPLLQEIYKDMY
Procedure, shortened: as §1

[8] = biological target: Peroxisome proliferator-activated receptor gamma (Homo sapiens) (UniProt P37231); experiment: qHTS assay for small molecule antagonists of peroxisome proliferator-activated receptor gamma signaling (AID 588537; active = well fitted inhibition curve with a large enough effect in the signal ratio, with a control signal flat, not every such curve was filed as active; the % refers to the signal ratio;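 note: reporter cells co-stimulated with 50 nM rosiglitazone agonist during compound treatment; % of control where 0% means no effect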)
Sequence of Peroxisome proliferator-activated receptor gamma (Homo sapiens) (P37231 whole entry, looked up): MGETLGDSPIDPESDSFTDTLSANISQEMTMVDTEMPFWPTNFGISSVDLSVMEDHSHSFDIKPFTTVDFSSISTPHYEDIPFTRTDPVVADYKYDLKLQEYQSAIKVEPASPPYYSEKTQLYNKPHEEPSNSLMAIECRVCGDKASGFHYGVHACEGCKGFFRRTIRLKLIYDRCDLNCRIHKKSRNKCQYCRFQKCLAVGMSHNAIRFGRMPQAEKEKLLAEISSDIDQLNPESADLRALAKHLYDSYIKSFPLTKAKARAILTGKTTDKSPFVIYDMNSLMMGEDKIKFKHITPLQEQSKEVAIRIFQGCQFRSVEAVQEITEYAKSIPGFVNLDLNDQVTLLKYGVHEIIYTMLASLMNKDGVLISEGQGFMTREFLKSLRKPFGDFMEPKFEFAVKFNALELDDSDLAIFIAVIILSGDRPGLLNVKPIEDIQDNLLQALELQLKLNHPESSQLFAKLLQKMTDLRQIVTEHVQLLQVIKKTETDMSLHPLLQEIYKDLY
Procedure, shortened: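 Antagonist mode, beta-lactamase reporter in HEK293; charcoal/dextran FBS 1%; 3000 cells/well, 37 C 6-6.5 h; cpd titration + rosiglitazone 50 nM final, 16 h 37 C; CCF4, 2 h RT; 460/530 nm; Hill fit → IC50, efficacy.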

[9] = biological target: Vitamin D3 receptor (Homo sapiens) (UniProt P11473); experiment: qHTS assay for small molecule antagonists of vitamin D receptor signaling (AID 588541; calls by dose curve;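 note: receptor activated by calcitriol during compound treatment; series mostly up to about 77 µM; % is set by controls: 0 for no effect and ±100 for the full control effect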)
Sequence of Vitamin D3 receptor (Homo sapiens) (P11473 whole entry, looked up): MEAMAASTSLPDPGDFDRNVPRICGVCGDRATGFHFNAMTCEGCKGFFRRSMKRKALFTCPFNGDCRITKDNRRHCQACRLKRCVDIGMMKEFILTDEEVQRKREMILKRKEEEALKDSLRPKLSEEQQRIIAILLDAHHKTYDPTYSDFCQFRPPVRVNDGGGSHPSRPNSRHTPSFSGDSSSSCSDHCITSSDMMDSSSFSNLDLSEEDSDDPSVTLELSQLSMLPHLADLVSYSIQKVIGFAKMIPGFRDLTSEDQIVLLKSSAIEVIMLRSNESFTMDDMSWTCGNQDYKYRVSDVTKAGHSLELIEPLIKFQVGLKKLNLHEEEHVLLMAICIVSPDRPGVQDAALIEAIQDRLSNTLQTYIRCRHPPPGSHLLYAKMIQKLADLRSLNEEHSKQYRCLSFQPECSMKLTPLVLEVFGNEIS
Procedure, shortened: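 Antagonist-mode beta-lactamase reporter assay: HEK293T VDR-UAS-bla cells were exposed to titrated compound alongside 1-alpha,25-dihydroxyvitamin D3 at 3 nM final for 16 h. Values were normalized to the 50 nM agonist control and DMSO basal, with IC50 and efficacy from Hill equation fits.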

[10] = biological target: Vitamin D3 receptor (Homo sapiens) (UniProt P11473); experiment: qHTS assay for small molecule agonists of vitamin D receptor signaling (AID 588543; calls by dose curve;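 note: 0% = DMSO basal and 100% = reference agonist control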)
Procedure, shortened: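 GeneBLAzer VDR-UAS-bla HEK293T cells in 2% charcoal-stripped FBS medium were dosed with compound titrations for 16 h at 37 °C; CCF4 β-lactamase readout (405 nm ex, 460/530 nm em). EC50 and efficacy from Hill fits, normalized to 50 nM calcitriol (100%) and DMSO (0%).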

[11] = qHTS assay for small molecule agonists of the antioxidant response element (ARE) signaling pathway (AID 651741; active = well fitted activation curve with a large enough effect in the signal ratio; the % refers to the signal ratio; note: potency is the fitted concentration of half-maximal effect; for activation: % of control where 0% means no effect)
Procedure, shortened: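 Quantitative HTS in HepG2 cells stably expressing an ARE-beta-lactamase reporter; 16 h compound exposure at 37 C, followed by 2 h room-temperature incubation with LiveBLAzer B/G FRET substrate and fluorescence measurement.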

[12] = qHTS assay for small molecule activators of the p53 signaling pathway (AID 651743; active = well fitted activation curve with a large enough effect in the signal ratio, not every such curve was filed as active; the % refers to the signal ratio; note: series mostly up to about 92 µM; % of control where 0% means no effect); conditions: HCT-116 p53RE-bla, beta-lactamase FRET ratio, 16 h; activation: stronger effect = higher value
Procedure, shortened: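 Read-out is fluorescence intensity from the LiveBLAzer B/G FRET substrate, added for 2 hours at room temperature after HCT-116 p53RE-bla cells had been incubated with compounds for 16 hours at 37 C.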

[13] = qHTS assay for small molecule activators of the human pregnane X receptor (PXR) signaling pathway (AID 720659; call rule not given here; note: 0% is about no effect)
[14] = Cellular Toxicity (caspase-3) HUV-EC-C (AID 656);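 note: 0% = DMSO basal and 100% = 100 µM tamoxifen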
Procedure, shortened: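 HUV-EC-C endothelial cells, 1000/well, were pre-incubated 5 hr at 37°C, then exposed to compounds for 16 hr at 37°C. Caspase-Glo 3/7 luminescence was read after 20 min at room temperature. AC50 came from Hill fits, normalized to DMSO and 100 uM tamoxifen.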

[15] = Cell Viability - LYMP2-015 (AID 971);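 note: 0% = DMSO only and full effect = 92 µM tetraoctylammonium bromide; nearly all actives have a fitted effect of over 55% in size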
Procedure, shortened: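 Luminescent ATP read-out (CellTiter-Glo) served as the viability measure after lymphoblastoid cells were exposed to compounds for 24 hours at 37 C. Concentration-response data were fitted with the Hill equation to give AC50.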

[16] = qHTS assay for small molecule activators of the nuclear factor-kappa B (NF-kB) signaling pathway (AID 651749; active = well fitted activation curve with a large enough effect in the signal ratio; the % refers to the signal ratio; note: series mostly up to about 77 µM; % of control where 0% means no effect); conditions: NF-kB-bla ME-180 cells, beta-lactamase FRET ratio, 16 h; activation: stronger effect = higher value
Procedure, shortened: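 Readout: beta-lactamase reporter driven by an NF-kB response element, detected fluorescently as loss of FRET. Cells were the ME-180 line, treated 16 hr at 37C with pin-transferred compound.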

[17] = biological target: Nuclear receptor subfamily 1 group I member 2 (Rattus norvegicus) (UniProt Q9R1A7); experiment: qHTS assay for small molecule activators of the rat pregnane X receptor (rPXR) signaling pathway (AID 651751; call rule not given here; note: 0% is about no effect); conditions: rPXR reporter cells, luciferase (One-Glo), 24 h
Sequence of Nuclear receptor subfamily 1 group I member 2 (Rattus norvegicus) (Q9R1A7 whole entry, looked up): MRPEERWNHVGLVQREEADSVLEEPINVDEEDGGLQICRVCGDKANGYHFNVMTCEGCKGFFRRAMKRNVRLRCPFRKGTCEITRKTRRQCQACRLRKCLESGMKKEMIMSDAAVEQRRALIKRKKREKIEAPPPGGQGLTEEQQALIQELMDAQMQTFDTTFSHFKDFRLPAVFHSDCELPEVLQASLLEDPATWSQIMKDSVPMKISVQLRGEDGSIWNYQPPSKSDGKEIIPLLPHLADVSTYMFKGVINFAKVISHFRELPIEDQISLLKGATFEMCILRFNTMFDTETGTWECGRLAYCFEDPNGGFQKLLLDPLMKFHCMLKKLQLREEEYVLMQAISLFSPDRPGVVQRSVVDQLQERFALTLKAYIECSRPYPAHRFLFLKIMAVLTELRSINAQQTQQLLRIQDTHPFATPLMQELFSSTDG

[18] = Cell Viability - LYMP2-020 (AID 986);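 note: series mostly up to about 92 µM; plate controls were DMSO only for no effect and tetraoctylammonium bromide at 92 µM for full effect; nearly all actives have a fitted effect of over 55% in size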
Procedure, shortened: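 Luminescent ATP signal (CellTiter-Glo, 30 min at room temperature) is the read-out after 24 h compound treatment of lymphoblastoid cells at 37 C. AC50 values come from Hill-equation fits across concentrations.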

[19] = Cell Viability - LYMP1-002 - Assay at 40 hr (AID 994);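 note: 0% = DMSO only and full inhibition = 92 µM tetraoctylammonium bromide; nearly all actives have a fitted effect of over 60% in size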
Procedure, shortened: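 Luminescent ATP signal served as the viability readout, with decreases taken as toxicity. Cells were treated with compounds across a concentration range for 40 hours at 37 C, and AC50 values came from standard Hill modeling.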

OCC(Br)CBr (stereo not given)
7.4%: max response [6]
inactive: Potency [1] | Potency [2] | Potency [3] | outcome [4] | activation [5] 4.78% | Potency [7] | Potency [8] | outcome [9] | outcome [10] | Potency [11] | activation [12] 1.53% | outcome [13]

C=C(C)C(=O)OCC1CO1 (stereo not given)
inactive: outcome [14] | Potency [1] | Potency [2] | Potency [15] | outcome [4] | activation [5] -3.77% | Potency [7] | Potency [8] | outcome [9] | outcome [10] | activation [12] -0.637% | activation [16] 0.768% | max response [17] -2.46% | outcome [13]
-13.4%: max response [6]

CCC[CH2][Sn]([Cl])([Cl])[Cl]
31.1% and 8.78%: max response [6]
active: Potency [11] 13.3 µM
inactive: outcome [14] | Potency [3] | Potency [18] | Potency [19] | outcome [4] | activation [5] -4.16% and -3.24% | Potency [7] | Potency [8] | activation [12] 0.255% and 3.17% | activation [16] -0.955% and -1.49% | max response [17] 2.08% and 0.146% | outcome [13]

Cc1ccc(O)c(C)c1
active: Potency [11] 398 µM
inactive: outcome [14] | Potency [1] | Potency [3] | Potency [18] | Potency [19] | activation [5] 12.9% and 20.9% | Potency [7] | Potency [8] | activation [12] -2.98% and 8.45% and 2.43% | activation [16] 0.131% and -0.324% and 1.7% | max response [17] -2.91% and 1.12% and -5.05%
-17.8% and 29.7%: max response [6]

N#CCCCl
inactive: outcome [14] | Potency [1] | Potency [2] | Potency [3] | activation [5] -5% and -0.386% | outcome [9] | outcome [10] | Potency [11] | activation [12] -0.742% and -1.01% | activation [16] -0.282% and -0.0737% | max response [17] -4.29% and -2.84% | outcome [13]

COc1ccc(N)cc1
35%: max response [6]
inactive: Potency [1] | Potency [18] | Potency [19] | activation [5] -7.51% and 3.18% | Potency [7] | activation [12] -2.17% and -1.84% | outcome [13]

ClC(Cl)=C(Cl)C(Cl)=C(Cl)Cl
inactive: outcome [14] | Potency [1] | Potency [15] | Potency [19] | activation [5] -16.2% | Potency [7] | Potency [11] | max response [17] 2.24% and -2.02% | outcome [13]
-24.7% and -5.61%: max response [6]

Source: PubChem BioAssay (NCATS)
